Here are results for 51 compounds from PubChem BioAssay AID1851 (National Center for Advancing Translational Sciences (NCATS), 2009).

SMILES strings stand for the structures. Among all 16,000 compounds or so, about 4,000 (25%) were called active. Roughly 26% stayed inconclusive and do not appear here. The list is a sample of the results. Unmarked numbers belong to inactive results. The call rests on the fitted dose curve; in most records, active means well fitted curve in the direction sought with a large enough effect; inconclusive means small, poorly fitted or top-dose-only effect, or effect the other way; inactive means no such curve, though single readings can be large or run the other way.

Usually AC50 stands for the concentration at which the activity in the assay is half-maximal.
On the % scale 0 is the no-effect control and ±100 the full control effect.

This assay deals with Cytochrome P450 2C9 (Homo sapiens) (UniProt P11712). The experiment in a line: Cytochrome panel assay with activity outcomes. Conditions: recombinant CYP, pro-luciferin dealkylation, luminescence, p450-cyp2c9; series mostly up to 57.1 µM; activity, negative = inhibition: at the top concentration.
Chain of Cytochrome P450 2C9 (Homo sapiens) (P11712 whole entry, looked up): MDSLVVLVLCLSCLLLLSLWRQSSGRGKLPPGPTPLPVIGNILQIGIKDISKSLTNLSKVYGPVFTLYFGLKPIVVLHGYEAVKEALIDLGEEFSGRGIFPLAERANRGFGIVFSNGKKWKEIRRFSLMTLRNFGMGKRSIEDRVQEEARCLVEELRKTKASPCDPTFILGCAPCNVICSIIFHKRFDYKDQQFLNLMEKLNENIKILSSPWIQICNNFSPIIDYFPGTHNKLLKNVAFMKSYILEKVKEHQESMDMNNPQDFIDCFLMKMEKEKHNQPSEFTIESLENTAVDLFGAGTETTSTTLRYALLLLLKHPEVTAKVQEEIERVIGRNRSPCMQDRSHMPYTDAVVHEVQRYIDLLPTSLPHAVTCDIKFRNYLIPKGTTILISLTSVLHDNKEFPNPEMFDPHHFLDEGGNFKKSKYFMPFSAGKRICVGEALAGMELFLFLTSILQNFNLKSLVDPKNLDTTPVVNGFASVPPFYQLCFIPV
Take `COc1cccc(/C=N/n2nnc3c(cnn3-c3ccccc3)c2=O)c1`: the “activity, negative = inhibition” value was 1.29%. On to `COc1ccc(C(=O)NC(=S)NCc2ccccc2)cc1`, for which the concentration at half-maximal activity (AC50) was 15.8 µM (active). With `CCCC/C=C/C(NC(=O)c1cccs1)c1ccccc1` (stereo unspecified), the concentration at half-maximal activity (AC50) is 0.316 µM (active). On to `Cn1cc(C(=O)N/N=C/C(Br)=C\c2ccccc2)ccc1=O`, for which the “activity, negative = inhibition” value was -26%.

On to `COc1ccc(NC(=S)N2CCN(C/C=C/c3ccccc3)CC2)cc1OC`, for which the “activity, negative = inhibition” value is -4.86%. `N#Cc1ccc(Oc2nc(C(N)=O)cc(-c3ccccc3)n2)cc1`: the AC50 is 6.31 µM (active).

For the compound `Cc1ccc(NC(=O)c2sccc2SCc2cccc(C(F)(F)F)c2)cc1`, the AC50 is 2.51 µM (active). Take `CCCNC(=S)Nc1ccc(Br)cc1`: the AC50 is 14.1 µM (active). Consider `CCCn1nc(NC(=O)CC(C)C)c2cc3ccccc3nc21`, for which the half-maximal activity concentration (AC50) is 2 µM (active). On to `CCNc1ncc2nc(CCc3ccccc3)c(=O)n(CCC#N)c2n1`, for which the AC50 is 6.31 µM (active). As to `C[C@@H]1O[C@@H](n2cc(F)c(=O)[nH]c2=O)[C@H](O)[C@@H]1O`, the “activity, negative = inhibition” value was 25.7%.

On to `NC(=O)C(=O)O`, for which the “activity, negative = inhibition” value was 8.82%. As for `Cc1ccc(C)c(NC(=O)C2CC(O)CN2C(=O)OC(C)(C)C)c1` (stereo unspecified), the “activity, negative = inhibition” value is 17.3%.

`COC(=O)CSc1ccc2nnc(-c3ccc(F)cc3)n2n1`: the AC50 is 10 µM (active).

On to `COc1ccc(CNc2ncncc2-c2ccc(N(C)C)cc2)c(OC)c1`, for which the activity, negative = inhibition was -16.8% [at 2.29 µM]. Turning to `O=S(=O)(c1ccccc1)N1CCC2(CCCN(c3ccccn3)C2)CC1`, the AC50 was 1 µM (active). Consider `O=C(Nc1ccc(OC(=O)c2cccnc2)cc1)c1cccnc1`, for which the “activity, negative = inhibition” value was -16.9%. On to `CC1CCC(C(=O)NC(C(=O)N2CCC(N3CCCCC3)CC2)C(C)C)CC1` (stereo unspecified), for which the “activity, negative = inhibition” value was -14.4%. In the case of `C[C@@H](CN1c2ccccc2Sc2ccccc21)N(C)C`, the AC50 entry was “inactive”. Take `Cc1cc(C(=O)NCc2ccccc2)no1`: the “activity, negative = inhibition” value is -34.4%. On to `O=C(Nc1nnc(C2CC2)s1)C1Cc2ccccc2CN1S(=O)(=O)c1ccccc1F` (stereo unspecified), for which the AC50 was 3.16 µM (active).

For `C=CCNS(=O)(=O)c1cccc2cc(C(=O)O)c(O)cc12`, the half-maximal activity concentration (AC50) was 2.82 µM (active). On to `Cc1csc(NC(=O)Cc2c[nH]c3ccccc23)n1`, for which the half-maximal activity concentration (AC50) was 12.6 µM (active).

Consider `Cc1nc2nc[nH]n2c(=O)c1NC(=O)CC12CC3CC(CC(C3)C1)C2`, for which the “activity, negative = inhibition” value was -28.9%. Regarding `CO/N=C1/c2cc(OC)ccc2O[C@@H](c2cccc(OC)c2)[C@H]1O`, the activity, negative = inhibition is -0.557% [at 11.4 µM]. Consider `COc1ccc2c(c1)c(CC(=O)N1CCOCC1)c(C)n2C(=O)c1ccc(Cl)cc1`, for which the “activity, negative = inhibition” value was -18%. In the case of `O=C(Nc1nnc(-c2ccc(Cl)cc2)o1)Nc1ccccc1Cl`, the “activity, negative = inhibition” value was -14.2%. For `COC(=O)C1=C(CSc2nncn2C)NC(=O)NC1c1ccc(F)cc1` (stereo unspecified), the “activity, negative = inhibition” value was -23.8%.

For the compound `O=C(NCc1ccco1)c1ccc2c(=O)n(-c3ccccc3)c(=S)[nH]c2c1`, the “activity, negative = inhibition” value was 9.67%. Consider `CCc1nnc(NC(=O)CSc2ncnc3c2cnn3-c2ccc(OC)cc2)s1`, for which the “activity, negative = inhibition” value is 1.56%. With `c1ccc(C2OCC3(CO2)COC(c2ccccc2)OC3)cc1` (stereo unspecified), the “activity, negative = inhibition” value is -37.5%.

For the compound `COCCn1c(=O)c(-c2cccs2)nc2cnc(Oc3ccc(OC)cc3)nc21`, the AC50 was 5.01 µM (active).

Turning to `CC(C)(C)OC(=O)N1CCCC1C(=O)NCCc1ccccc1` (stereo unspecified), the “activity, negative = inhibition” value is -29.8%.

Take `O=C(c1cc(C(F)(F)F)cc(C(F)(F)F)c1)N1CCC[C@@]2(CCN(c3ncccn3)C2)C1`: the “activity, negative = inhibition” value was -1.16%. Regarding `CC(C)(C)c1nc(SCC(=O)Nc2ccc(N3CCOCC3)cc2)c2ccccc2n1`, the half-maximal activity concentration (AC50) is 7.94 µM (active).

On to `CSc1nc2c(c(=O)[nH]1)C(c1ccncc1)C(C(=O)OC(C)C)=C(C)N2` (stereo unspecified), for which the half-maximal activity concentration (AC50) was 7.94 µM (active). For `COc1cccc(Nc2ncc3nc(CCc4ccccc4)c(=O)n(CCC#N)c3n2)c1`, the “activity, negative = inhibition” value is 10.7%.

Consider `Cc1ccc(C(=O)NC(=S)NCC2CCCO2)cc1` (stereo unspecified), for which the AC50 is 7.94 µM (active). With `O=C(c1cc(C(F)(F)F)cc(C(F)(F)F)c1)N1CCC2(CC1)CCN(c1ccncc1)CC2`, the “activity, negative = inhibition” value was -26%. On to `CC(=O)NC1(c2ccc(F)cc2)CCN(C(=O)Nc2ccc(F)cc2F)CC1`, for which the “activity, negative = inhibition” value is -28.9%.

Take `COc1ccc(NC(=O)CN2CCN(CC(=O)Nc3ccccc3Cl)CC2)cc1`: the concentration at half-maximal activity (AC50) is 8.91 µM (active). `CCCCOc1cc(C(=O)NCCN(CC)CC)c2ccccc2n1`: the activity, negative = inhibition is 10.5% [at 25.6 µM]. `C=CCNC(=O)c1cccn1-c1ccsc1C(=O)OC`: the “activity, negative = inhibition” value is 22.5%. For the compound `O=C(O)[C@H]1CCCC[C@@H]1C(=O)Nc1nc2ccccc2[nH]1`, the activity, negative = inhibition was 2.98% [at 11.4 µM]. Take `Cc1ccc(S(=O)(=O)Oc2cc(S(=O)(=O)O)cc3cc(S(=O)(=O)O)cc(N)c23)cc1`: the activity, negative = inhibition was -5.74% [at 11.4 µM]. As to `CCOC(=O)N1CCC(NC(=O)C2CCN(S(=O)(=O)N3CCCC3)CC2)CC1`, the AC50 entry was “inactive”. For the compound `COc1ccc(-n2c(=O)c(-c3ccc(F)cc3)nc3cnc(N4CCOCC4)nc32)cc1`, the AC50 result was “inactive”. `O=C(c1cc(C(F)(F)F)cc(C(F)(F)F)c1)N1CCC2(CC1)CN(Cc1ccccc1)C2`: the “activity, negative = inhibition” value is 10.9%. Regarding `Cc1ccc(S(=O)(=O)N[C@H]2COC(=O)[C@@H](C)COC(=O)[C@H](C)NC(=O)C/C=C\[C@H]2C)cc1`, the activity, negative = inhibition was 10.1% [at 11.4 µM]. Turning to `Nc1ccc(N(S(=O)(=O)c2ccccc2)S(=O)(=O)c2ccccc2)c(Cl)c1`, the AC50 is 3.16 µM (active). For the compound `Cc1cccc(OCC(=O)N/N=C\C=C\c2ccc3c(c2)OCO3)c1C`, the “activity, negative = inhibition” value is 8.15%.
